# Data taken from ChEMBL document CHEMBL3988442, “University of Dundee, Small-Polar-MMV Screening Library” (2021).
# Screen size: about 69,000 compounds; about 1,000 (1.4%) showed an effect of 50% or more. Many of the other results were omitted from the sample, so strong results are more common in it than they were.
# Tested on: Leishmania donovani
# Assay: Leishmania intramacrophage assay
# Assay type: functional, organism-based
# Set-up: scale not given: in the data most compounds retested in dose-response had high values
smiles,measurement,setting,value
CCC[C@H]1CN(S(C)(=O)=O)C[C@@H]1NC(=O)CCCn1ccnc1,Percent Effect,"30.3 µM, […]",-3.317%
CC(C)CCN(C)C(=O)c1cc(CN2CCC(O)CC2)on1,Percent Effect,"30.3 µM, […]",25.01%
O=C(CS(=O)(=O)Cc1nnnn1C1CC1)NCC1CC1,Percent Effect,"30.3 µM, […]",7.259%
Cc1ccc2cccc(C(=O)NCC3CCN(C(C)C)C3)c2n1 (centres undefined),Percent Effect,"30.3 µM, […]",6.487%
Cc1cccc(CN2CCC3(CCN(c4ccccn4)C3)C2=O)c1.O=C(O)C(F)(F)F (centres undefined),Percent Effect,"30 µM, 30.03 µM",41.53%
CC1=N[C@@]2(CC[C@@H]3CN(Cc4ccccc4F)C[C@@H]32)C(=O)N1CC1CC1.O=C(O)C(F)(F)F,Percent Effect,"30 µM, 30.03 µM",16.75%
CN1CCN(C)c2cc(NC(=O)c3cc[nH]n3)ccc2C1,Percent Effect,"30.3 µM, […]",24.5%
COc1ccc(OC)c(C2CCN(C(=O)CCc3n[nH]c(N)n3)C2)c1 (centres undefined),Percent Effect,"30.3 µM, […]",25.04%
NC(=O)NC(=O)CCSCc1cc(F)cc2cccnc12,Percent Effect,"30.3 µM, […]",50.58%
CNC(=O)NC(=O)CCSCc1cc(F)cc2cccnc12,Percent Effect,"30.3 µM, […]",2.728%
NC(=O)CCSCc1cc(Br)cc2cccnc12,Percent Effect,"30.3 µM, […]",18.7%
CC(C)CN1C[C@H]2CCN(C(=O)NC3CCCC3)CC[C@H]2S1(=O)=O,Percent Effect,"30.3 µM, […]",5.795%
Cc1noc(CCCC(=O)N2CCNC(=O)C2)n1,Percent Effect,"30.3 µM, […]",12.24%
COCC(=O)NCc1cc(=O)n2c(n1)CN(Cc1ccsc1)CCC2,Percent Effect,"30 µM, 30.03 µM",13.56%
COCC(=O)NCc1cc(=O)n2c(n1)CN(Cc1ccoc1)CCC2,Percent Effect,"30.3 µM, […]",10.68%
COCCN1CCCn2c(nc(CNC(=O)COC)cc2=O)C1.O=C(O)C(F)(F)F,Percent Effect,"30.3 µM, […]",69.63%
COCC(=O)NCc1cc(=O)n2c(n1)CN(C)CCC2.O=C(O)C(F)(F)F,Percent Effect,"30.3 µM, […]",39.76%
COCC(=O)NCc1cc(=O)n2c(n1)CN(Cc1ccncc1)CCC2,Percent Effect,"30.3 µM, […]",55.54%
COCC(=O)NCc1cc(=O)n2c(n1)CN(CC1CC1)CCC2.O=C(O)C(F)(F)F,Percent Effect,"30.3 µM, […]",0.4082%
COc1ccccc1CNC(=O)c1[nH]ncc1Cl,Percent Effect,"30.3 µM, […]",-12.27%
COc1ccc(CNC[C@@]2(COc3cccnc3)C[C@@H](O)[C@@H](O)C2)cc1.Cl,Percent Effect,"30.3 µM, […]",14.18%
Cc1nc2ccnn2c(C)c1CCC(=O)N1CCN2CCCCC2C1 (centres undefined),Percent Effect,30 µM,11.28%
O=C(C1CCCCC1)N1CCCC([C@@H]2C[C@H](C(F)F)n3ncnc3N2)C1 (some centres undefined),Percent Effect,"30.3 µM, […]",0.241%
Cc1nc(N(C)CCCc2nccn2C)c2c(C)nn(C)c2n1,Percent Effect,"30.3 µM, […]",1.733%
Cc1ccc(CN2CC[C@H]3[C@H](CC(Cn4cccn4)N3C)C2)s1.O=C(O)C(F)(F)F.O=C(O)C(F)(F)F.O=C(O)C(F)(F)F (some centres undefined),Percent Effect,"30.3 µM, […]",-11.42%
CN1CC[C@H](N(C)Cc2ccccc2)C[C@H](O)C1,Percent Effect,"30.3 µM, […]",20.46%
CN1CC[C@H](N(Cc2ccccc2)CC2CC2)C[C@H](O)C1,Percent Effect,"30.3 µM, […]",31.47%
CN1CC[C@H](N(Cc2ccccc2)Cc2ccccc2)C[C@H](O)C1,Percent Effect,"30.3 µM, […]",94.14%
CC(C)Sc1ncccc1C(=O)NCc1ccc(O)cc1,Percent Effect,30 µM,14.96%
CCN(CC)S(=O)(=O)NCC(O)c1c(Cl)cccc1Cl (centres undefined),Percent Effect,"30.3 µM, […]",62.85%
CCN(C)S(=O)(=O)NCC(O)c1c(Cl)cccc1Cl (centres undefined),Percent Effect,"30.3 µM, […]",41.58%
CCCS(=O)(=O)NCC(O)c1c(Cl)cccc1Cl (centres undefined),Percent Effect,"30.3 µM, […]",7.191%
CCCc1nc(CN2CCCC2Cn2cccn2)cs1 (centres undefined),Percent Effect,"30.3 µM, […]",31.37%
CN(C)C(=O)CC1CC2(CCN(CC3CC3)CC2)c2cc(F)ccc21.O=C(O)C(F)(F)F (centres undefined),Percent Effect,"30 µM, 30.03 µM",16.14%
CCC(=O)N1CCC2(CC1)CC(CC(=O)N(C)C)c1ccc(F)cc12 (centres undefined),Percent Effect,"30.3 µM, […]",35.94%
CCN1CCC2(CC1)CC(CC(=O)N(C)C)c1ccc(F)cc12 (centres undefined),Percent Effect,"30.3 µM, […]",64.47%
CCOc1ccc(CNCC(O)c2ccccc2)cc1Cl.Cl (centres undefined),Percent Effect,"30.3 µM, […]",14.87%
CC(=O)Nc1ccc(CNCC(O)c2ccccc2)cc1 (centres undefined),Percent Effect,"30.3 µM, […]",-2.839%
CCc1ccc(CNC(=O)NC2CCCc3c2cnn3CCO)s1 (centres undefined),Percent Effect,"30.3 µM, […]",21.53%
O=C(Cc1ccccn1)N1CCCC(c2nccn2CC2CCC2)C1 (centres undefined),Percent Effect,"30.3 µM, […]",-1.281%
CCOc1ccccc1OC1CCN(Cc2ccn(C)c(=O)c2)CC1,Percent Effect,30 µM,5.552%
CCCS(=O)(=O)N1CCC(NC(=O)c2cc3ccccc3s2)CC1,Percent Effect,"30.3 µM, […]",22.53%
CCC(=O)N1CCC2(C=C(C(=O)N3CCCC3)c3ccccc32)CC1,Percent Effect,"30.3 µM, […]",11.1%
CC(C)CN1CCC2(C=C(C(=O)N(C)C)c3ccccc32)CC1.O=C(O)C(F)(F)F,Percent Effect,"30.3 µM, […]",41.74%
CN1CCC2(C=C(C(=O)N(C)C)c3ccccc32)CC1,Percent Effect,"30.3 µM, […]",38.98%
CC(C)N1CCC2(C=C(C(=O)N(C)C)c3ccccc32)CC1.O=C(O)C(F)(F)F,Percent Effect,"30.3 µM, […]",-11.73%
CCN1CCC2(C=C(C(=O)N(C)C)c3ccccc32)CC1.O=C(O)C(F)(F)F,Percent Effect,"30.3 µM, […]",51.51%
CCC(=O)N1CCC2(C=C(C(=O)N(C)C)c3ccccc32)CC1,Percent Effect,"30.3 µM, […]",92.12%
CC(C)Cc1cc(CNc2nc(-c3cccnc3)nc3c2CNC3)no1,Percent Effect,"30.3 µM, […]",9.598%
O=C(c1cccnc1)N1CCN(CC2CC2)c2ncccc2C1,Percent Effect,"30.3 µM, […]",14.27%
O=C(c1ccoc1)N1CC[C@@H]2O[C@@H](COCc3ccccn3)CC[C@@H]21,Percent Effect,"30.3 µM, […]",-30.2%
O=C(N1CCOCC1)N1CC[C@H]2[C@@H]1CCC(=O)N2c1ccccc1,Percent Effect,"30.3 µM, […]",31.55%
CCSc1ccc(C(=O)N2CCCC2C(=O)N2CCOCC2)cn1 (centres undefined),Percent Effect,"30.3 µM, […]",-29.5%
c1ccc(Cn2cc(CNc3ncnc4c3CCNCC4)cn2)cc1,Percent Effect,"30.3 µM, […]",13.57%
Cc1sc2c(C3CCCNC3)nc(Nc3cccc(F)c3)n2c1C.Cl (centres undefined),Percent Effect,"30.3 µM, […]",8.436%
COCCN1C[C@H]2CC[C@@H]1CN(Cc1cc(=O)c3cc(C)ccc3[nH]1)C2,Percent Effect,"30.3 µM, […]",38.8%
CC(=O)N[C@H]1CCN(c2nc(C)nc3c2c(C)nn3C)C1,Percent Effect,"30.3 µM, […]",15.16%
O=C(O)C(F)(F)F.O=S(=O)(c1ccccc1)N1CCC2(CCCN2Cc2cccc(Cl)c2)C1 (centres undefined),Percent Effect,"30.3 µM, […]",27.63%
CCCN(CCOC)C(=O)c1cc(Cn2c(C)nc3ccccc32)[nH]n1,Percent Effect,"30.3 µM, […]",37.64%
CO[C@@H]1CO[C@@]2(CCCN(Cc3nc(C)cs3)C2)C1.O=C(O)C(F)(F)F,Percent Effect,"30.3 µM, […]",100.6%
COCCCNC(=O)c1c(-n2cnnn2)sc2c1CCC2,Percent Effect,"30.3 µM, […]",9.721%
Cc1noc(C)c1CN1CCOCC12CCN(c1cnccn1)CC2.O=C(O)C(F)(F)F,Percent Effect,"30.3 µM, […]",60.72%
Cc1ccc(OCC2CCCN(c3cc(C(N)=O)ccn3)C2)cc1 (centres undefined),Percent Effect,"30.3 µM, […]",60.08%
Cc1cc(N2CCC(N(C)C(=O)c3ccc(C#N)cc3)CC2)nc(C)n1,Percent Effect,"30.3 µM, […]",14.71%
Cc1nn(CCC#N)c(C)c1[C@@H]1C=C[C@@H](NCc2ccc(F)cc2)C1,Percent Effect,"30.3 µM, […]",101.5%
COc1ccnc(N2CCN(C(=O)c3csc(C4CC4)n3)CC2)n1,Percent Effect,"30 µM, 30.03 µM",15.31%
NCCc1nc(N(Cc2nccs2)C2CC2)c2ccccc2n1,Percent Effect,"30.3 µM, […]",-16.71%
CCn1nccc1CN(C)C(=O)Cn1nc(C)c(C)c1C,Percent Effect,"30.3 µM, […]",6.99%
CCC(N)C(=O)N1CCC(OCc2ccc(Cl)c(Cl)c2)CC1.Cl (centres undefined),Percent Effect,"30.3 µM, […]",81.5%
COCc1ncc(CN2CC[C@@](C)(O)[C@@H](Cc3ccccc3)C2)cn1,Percent Effect,"30.3 µM, […]",11.16%
Cc1cc(C)cc(C(=O)NCCS(=O)(=O)N2CCSCC2)c1,Percent Effect,"30.3 µM, […]",-32.85%
CC(C)C(=O)N1CC[C@H]2N(C)CC[C@@]2(C(=O)Nc2cccnc2)CC1.O=C(O)C(F)(F)F.O=C(O)C(F)(F)F,Percent Effect,"30.3 µM, […]",36.27%
COc1ccc(C(CNS(=O)(=O)c2cn(C)nc2C)N2CCCC2)cc1.Cl (centres undefined),Percent Effect,"30.3 µM, […]",23.75%
CC(Cc1cncs1)Nc1ncnc2cccc(F)c12 (centres undefined),Percent Effect,"30.3 µM, […]",50.92%
Cc1cc(N2CCC(N(C)C(=O)Nc3ccccc3)CC2)nc(C)n1,Percent Effect,"30 µM, 30.03 µM",11.78%
O=C(NCCOc1ccc2c(c1)OCO2)C1CC(=O)N(CC2CC2)C1 (centres undefined),Percent Effect,"30 µM, 30.03 µM",11.04%
O=C(O)C(F)(F)F.O=C([C@H]1CN(CCc2ccccc2)C[C@H]2OCC[C@@H]12)N1CCCO1,Percent Effect,"30 µM, 30.03 µM",22.49%
COc1ccc(CC(=O)N2CCC[C@@H](N)[C@@H]2c2ccccc2F)cc1.Cl,Percent Effect,"30.3 µM, […]",50.59%
CN(C)CC1(O)CCCN(c2nc(-c3ccccc3)no2)CC1 (centres undefined),Percent Effect,"30.3 µM, […]",31.64%
COc1ccc(F)cc1C(C(=O)O)N1CCCN(C2CCCC2)CC1 (centres undefined),Percent Effect,"30.3 µM, […]",27.32%
Nc1nccnc1C(=O)N(Cc1ccccc1O)CC1CCCO1 (centres undefined),Percent Effect,"30.3 µM, […]",-0.1848%
Cn1ccnc1CN1CCC(F)(F)C2(CCN(c3cccnc3)C2)C1.O=C(O)C(F)(F)F.O=C(O)C(F)(F)F (centres undefined),Percent Effect,"30.3 µM, […]",69.63%
Cc1cc(N2CCN(C(=O)[C@@H]3C[C@@H]4C=C[C@H]3C4)CC2)nc2ccccc12,Percent Effect,"30.3 µM, […]",19.09%
COc1cc(C#N)ccc1OC12CCCN(CC1)C2 (centres undefined),Percent Effect,"30.3 µM, […]",20.92%
COC(=O)NCC(=O)N(C)CC1Cc2ccccc2CN1C (centres undefined),Percent Effect,"30.3 µM, […]",52.66%
COCC1c2c(cnn2C)CCN1C(=O)c1cc(C)on1.O=C(O)C(F)(F)F (centres undefined),Percent Effect,"30.3 µM, […]",13.09%
Cc1cc(C)n(CC2CCCCN2CC(=O)N(C)Cc2ccco2)n1 (centres undefined),Percent Effect,"30.3 µM, […]",-27.36%
CN(Cc1ccsc1)C(=O)c1nc(N2CCCC2)ncc1Cl,Percent Effect,"30.3 µM, […]",20.2%
COC(=O)CN(C(=O)c1ccco1)c1cccc(F)c1,Percent Effect,"30.3 µM, […]",-4.639%
Cc1ccc(C)c(CSc2nnc([C@@H](N)C(C)C)o2)c1.Cl,Percent Effect,"30.3 µM, […]",-10.46%
CN(C)c1ccc(CC(=O)N[C@@H]2CCNC[C@H]2O)cc1,Percent Effect,"30 µM, 30.03 µM",-29.81%
CC[C@@H]1N(Cc2ccoc2)CCC[C@]12CCC(=O)N2CCOC.O=C(O)C(F)(F)F,Percent Effect,"30.3 µM, […]",-8.415%
N[C@@H]1CCCN(C(=O)Cc2c[nH]c3ccccc23)[C@H]1c1ccccc1F,Percent Effect,"30.3 µM, […]",38.86%
Cc1ccccc1CC1(C(=O)O)CCCN(c2ncnc3[nH]ccc23)C1 (centres undefined),Percent Effect,"30.3 µM, […]",-3.526%
